Experiment [1] can be described thus: CCTE_Padilla_ZF_144hpf_TERATOSCORE: (Legacy) CCTE's 144 Hour Post-fertilization zebrafish Assay Teratoscore, Padilla Lab (AID 2283679; active = hit-call score of the fitted dose curve at least 0.9, where 1 is the maximum; inactive = score below 0.9;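 as to AC50: zebrafish embryos with chorions exposed by immersion from 6-8 hpf to 5 dpf with daily renewal; teratogenicity score from eye scoring of death hatching and malformations at 144 hpf; higher score means more developmental defects relative to DMSO baseline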). In outline:
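Larvae scored by eye at 144 hpf for death, hatching and malformations after a day in clean Hanks'. Before that, daily-renewed exposure at 80 uM (0.4% DMSO, 26C) from roughly 6-8 hpf through 5 dpf, 4 embryos per chemical.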

A short description of experiment [2]: Tanguay_ZF_120hpf_ActivityScore_legacy: (Legacy) Oregon State University Tanguay Lab 120 Hour Post-fertilization zebrafish Assay Score for Activity (AID 2283742).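 As to AC50: static exposure from 6 hpf until 120 hpf at 28 °C.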 In outline:
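Tropical 5D wild-type zebrafish embryos, dechorionated with pronase at 4 hpf, were exposed singly from 6 hpf to 120 hpf statically at 28C in 0.64% DMSO. Malformations and mortality were scored as binary by brightfield, with the activity score combining 18 morphology components.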

The nature of experiment [3]: ACEA_AR_agonist_AUC_viability: ACEA Biosciences xCELLigence Real-Time Cell Analysis on Androgen Receptor Agonism for Viability (AID 2283775).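 As to AC50: viability read 80 hours after compound addition.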 In outline:
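Read-out is area under the impedance curve at 80 h post-dose in 22Rv1 cells, with DMSO as baseline and signal loss taken as reduced viability. Compounds ran in duplicate from 100 uM final.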

A short description of experiment [4]: STM_H9_OrnithineISnorm_perc: Stemina devTOX quickPredict H9 human embryonic stem cell (hESC)-based Assay for Ornithine (ORN) Metabolite Biomarker, Normalized (AID 2283712; active = hit-call score of the fitted dose curve at least 0.9, where 1 is the maximum; inactive = score below 0.9;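 also: ornithine released into spent medium during last day measured by mass spectrometry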). Put shortly: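 Undifferentiated pluripotent H9 hESCs were exposed to compound for 72h, with media and compound replaced every 24h. Ornithine in final 24-h conditioned media was measured by UPLC-HRMS, normalized to 13C-labeled spike-in standard and to median 0.1% DMSO control.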

Experiment [5] can be described thus: STM_H9_CystineISnorm_perc: Stemina devTOX quickPredict H9 human embryonic stem cell (hESC)-based Assay for Cystine (CYSS) Metabolite Biomarker, Normalized (AID 2283713; active = hit-call score of the fitted dose curve at least 0.9, where 1 is the maximum; inactive = score below 0.9). In outline:
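Undifferentiated H9 hESCs were exposed to compound for 72h, with medium and compound replaced every 24h. Final-24h conditioned medium was deproteinized and analyzed by UPLC-HRMS. Cystine EIC area was normalized to spiked C13 standard and 0.1% DMSO median.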

The nature of experiment [6]: CEETOX_H295R_MTT_cell_viability: Viability Assessment in the CeeTox HT-H295R MTT Assay (AID 2283718; active = hit-call score of the fitted dose curve at least 0.9, where 1 is the maximum; inactive = score below 0.9;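 as to AC50: curve fitted both ways so AC50 may mark viability loss or gain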). Put shortly: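 H295R cells prestimulated 48 h with 10 uM forskolin, then exposed 48 h to test chemical (0.1% DMSO final). Viability by MTT (0.5 mg/ml, 4 h, 37 C), absorbance 570/650 nm; percent change versus DMSO, bidirectional fit.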
A short description of experiment [7]: STM_H9_OrnCyssISnorm_ratio: Stemina devTOX quickPredict H9 human embryonic stem cell (hESC)-based Assay for Ornithine (ORN):Cystine (CYSS) Ratio (AID 2283714). In outline:
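Undifferentiated H9 hESCs were exposed to compound for 72h with media and chemical replaced every 24h. Final 24-h conditioned media were deproteinized and analysed by UPLC-HRMS. ORN and CYSS peak areas were normalized to C13 internal standards and the ratio taken versus 0.1% DMSO.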

Experiment [8] can be described thus: ArunA_CellTiter_hNC: Viability Assessment in the ArunA Biomedical's Oris Neural Crest (hNC) Cell Migration Assay (AID 2283752). Put shortly:
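Human H9-derived neural crest stem cells were plated at 60,000 per well on Matrigel in growth medium with LIF and bFGF, incubated 16 h at 37C, then exposed to chemical for 72 h. Viability was read with CellTiter Aqueous One as loss of signal versus DMSO.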

A short description of experiment [9]: ArunA_Migration_hNP: ArunA Biomedical's Oris Neuroprogenitor (hNP) Cell Migration Assay (AID 2283754). Put shortly:
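Human H9-derived hNP1 neuroprogenitors on Matrigel with LIF/bFGF, plated around seeding stoppers for 16 h at 37C; stoppers removed at start of 72 h chemical exposure. Calcein-AM staining, fluorescence 494/517 nm in detection zone; loss-of-signal vs DMSO; cytochalasin D control.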

Experiment [10] in a line: ArunA_Migration_hNC: ArunA Biomedical's Oris Neural Crest (hNC) Cell Migration Assay (AID 2283755). Put shortly:
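Human H9-derived neural crest stem cells, 60,000/well on Matrigel, 16 h at 37C, then 72 h chemical exposure after seeding-stopper removal. Migration into detection zone read as calcein-AM fluorescence (ex494/em517), relative to DMSO.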

The nature of experiment [11]: ArunA_NOG_NucleusCount: ArunA Biomedical's Neurite Outgrowth (NOG) Assay for Nucleus Count (AID 2283756). In outline:
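Human H9-derived differentiated neurons were exposed for 48 h right after seeding. Hoechst-stained nuclei gated by size and intensity were counted by automated high-content imaging as viable neurons. Loss of signal vs DMSO.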

A short description of experiment [12]: ArunA_NOG_NeuriteLength: ArunA Biomedical's Neurite Outgrowth (NOG) Assay for Neurite Length (AID 2283757). Put shortly: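 Differentiated human H9-derived neurons were exposed for 48 h from seeding, then stained with Hoechst and βIII-tubulin. Automated high-content imaging gave total neurite length per valid neuron, counting processes >10 um. Loss of signal was scored versus DMSO.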

Experiment [13] can be described thus: ArunA_NOG_NeuritesPerNeuron: ArunA Biomedical's Neurite Outgrowth (NOG) Assay for Neurites Per Neuron (AID 2283758). Put shortly: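 Differentiated human H9-derived neurons exposed to chemicals for 48 h from seeding, then stained with Hoechst and βIII-tubulin/DyLight 488. Automated imaging counted neurites (processes >10 um) per valid neuron; loss of signal versus DMSO scored.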

A short description of experiment [14]: ArunA_NOG_BranchPointsPerNeurite: ArunA Biomedical's Neurite Outgrowth (NOG) Assay for Branch Points Per Neurite (AID 2283759). In outline:
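Automated image analysis traced neurites (processes >10 um) from valid cell bodies after Hoechst and βIII-tubulin staining. hNN cells from H9 embryonic stem cells, 48 h exposure. Fitted bidirectionally against DMSO.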

Experiment [15] in a line: ArunA_CellTiter_hNP: Viability Assessment in the ArunA Biomedical's Oris Neural Crest (hNC) Cell Migration Assay (AID 2283753). Put shortly:
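H9-derived hNP1 neuroprogenitors, 60,000/well on Matrigel, cultured 16 h, then 72 h chemical exposure in test medium. Cell titer via CellTiter Aqueous One; positive-direction fit vs DMSO.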

The structures appear in SMILES notation. Records with an inconclusive call do not appear. Activity calls are given as the source filed them. The calls were made as follows, unless noted: active = hit-call score of the fitted dose curve at least 0.9, where 1 is the maximum; inconclusive = response in the unintended direction; inactive = score below 0.9.

`CN[C@H]1CC[C@@H](c2ccc(Cl)c(Cl)c2)c2ccc(S(N)(=O)=O)cc21`: the values for the AC50 in experiment [1] and in experiment [3] were 61.9 µM (active) and 15.2 µM (active), respectively. Also, the outcome in [2] was inactive.
For the compound `CC1=C(/C=C/C(C)=C/C=C/C(C)=C/CO)C(C)(C)CCC1`, the AC50 in [1] was 28.2 µM (active); in [3] it was 72.2 µM (active). Moreover, the outcome in [4], in [5] and in [2] was inactive.
For the compound `O=C(OCCCCCOC(=O)c1ccccc1)c1ccccc1`, the compound was classed as inactive in experiment [1], in [6] and in experiment [2]. Besides, in experiment [3], the AC50 is 90.1 µM (active).
Take `COC(=O)c1ccc(O)cc1`: the compound was classed as inactive in experiment [1], in [5], in experiment [7], in experiment [6], in experiment [2] and in [8]. Further, the compound was classed as inactive in experiment [9], in experiment [10] and in [3]. In addition, the AC50 in experiment [4] was 0.091 µM (active); in experiment [11], 13.7 µM (active); in [12], 18.1 µM (active); in experiment [13], 17.4 µM (active); in experiment [14] it was 14.8 µM (active).
Turning to `FC(F)(F)C(F)(F)C(F)(F)C(F)(F)C(F)(F)C(F)(F)CCI`, the AC50 in experiment [1] is 31.3 µM (active). Further, the compound was called inactive in experiment [2] and in experiment [3].
On to `C1CCC(SSC2CCCCC2)CC1`, for which the outcome in experiment [1] and in [2] was inactive. In experiment [3], the AC50 was 77.7 µM (active).
For the compound `Oc1ccc2ccccc2c1N=Nc1ccccc1`, the AC50 was 5.21 µM (active) in [1] and 0.0559 µM (active) in experiment [2]. The result in experiment [4], in [5], in experiment [7], in experiment [6], in experiment [8] and in experiment [9] was inactive. Moreover, the compound was called inactive in experiment [10] and in [14].
Take `Nc1ccccc1N`: the values for the AC50 in experiment [1], in experiment [4] and in experiment [7] were 89.9 µM (active), 7.65 µM (active) and 8.66 µM (active), respectively. For the same compound, the result in experiment [5], in experiment [6], in experiment [2] and in experiment [3] was inactive.
For `CC=Cc1ccc(O)c(OC)c1`, the figures for the AC50 in [1] and in experiment [3] were 53.8 µM (active) and 50 µM (active), respectively. The compound was called inactive in experiment [6] and in experiment [2].
With `C=CCOC(=O)c1ccccc1C(=O)OCC=C`, the AC50 was 16.6 µM (active) in experiment [1], 53.5 µM (active) in experiment [5], 41.3 µM (active) in experiment [7] and 37.4 µM (active) in experiment [2]. For the same compound, the compound was called inactive in [6].
Take `Cc1oc(-c2ccccc2)nc1CCOc1cccc2c1ccn2CCC(=O)O`: the values for the AC50 in experiment [1], in [5] and in [3] were 16.1 µM (active), 0.0105 µM (active) and 68.8 µM (active), respectively. Also, the result in [4], in experiment [6] and in experiment [2] was inactive.
Regarding `CN1CCN(Cc2cc(-c3ccc4[nH]c(=O)oc4c3)co2)[C@@H](c2ccc(F)cc2)C1`, the AC50 in experiment [1] was 18.6 µM (active); in experiment [5], 5 µM (active); in experiment [7] it was 5 µM (active). Besides, the outcome in experiment [4], in experiment [6] and in experiment [2] was inactive.
As for `Cc1cc(NC(=O)C(=O)O)cc(C)c1Oc1ccc(O)c2c1CCC2`, the half-maximal activity concentration (AC50) in experiment [1] is 0.657 µM (active); in [2], 0.216 µM (active). Also, the result in experiment [4], in experiment [5], in experiment [6], in experiment [8], in [9] and in experiment [10] was inactive. For the same compound, in [11], the result was inactive.
Regarding `CC1(C)CC(N=C=O)CC(C)(CN=C=O)C1` (centres undefined), the result in [1] and in experiment [2] was inactive. The AC50 in [6] was 22.3 µM (active); in experiment [3] it was 25.5 µM (active).
For `CCCCCCCCCCO`, the call in experiment [1] and in experiment [2] was inactive.
Take `CCOC(=O)C(C)(C)Oc1ccc(Cl)cc1`: the results for the AC50 in [1] and in experiment [2] were 2.86 µM (active) and 37.7 µM (active), respectively. In experiment [3], the compound was classed as inactive.
With `COCCOCCOC`, the outcome in experiment [1], in [4], in [5], in [7] and in experiment [2] was inactive.
As for `CNCc1cc(F)ccc1Oc1ccc(Cl)c(Cl)c1`, the AC50 in [1] was 15.7 µM (active); in [3], 75.9 µM (active). In addition, the compound was classed as inactive in experiment [2].
In the case of `Oc1ccc2c(c1)OC[C@@H](N1CCC(O)(c3ccc(F)cc3)CC1)[C@H]2O`, the AC50 in [1] is 1.46 µM (active). The compound was classed as inactive in experiment [6], in [2] and in experiment [3].
For the compound `CC1(C)NC(=O)NC1=O`, the compound was called inactive in experiment [1], in experiment [2] and in experiment [3].
With `COc1ccc2c(c1)c(CC(=O)O)c(C)n2C(=O)c1ccc(Cl)cc1`, the AC50 was 61.7 µM (active) in experiment [1], 82.5 µM (active) in [4], 84.8 µM (active) in experiment [7] and 37 µM (active) in experiment [3]. Besides, the result in experiment [5] and in experiment [6] was inactive.
With `Cc1nc(C)nc(N2C[C@@H](C)N(c3ccnc([C@@H](C)O)n3)[C@@H](C)C2)n1`, the AC50 in experiment [1] was 30.3 µM (active). For the same compound, the outcome in [6], in experiment [2] and in [3] was inactive.
On to `C[C@]12C=CC(=O)C=C1CC[C@@H]1[C@@H]2C(=O)C[C@@]2(C)[C@H]1CC[C@]2(O)C(=O)CO`, for which the result in [1] and in [2] was inactive. Further, the AC50 in experiment [6] was 0.844 µM (active).
For `O=C(O)Cc1ccccc1Nc1c(Cl)cccc1Cl`, the AC50 was 4.79 µM (active) in [1], 35 µM (active) in experiment [2] and 42.1 µM (active) in experiment [3]. Also, the outcome in [4], in experiment [5] and in experiment [7] was inactive.
`O=c1c(O)c(-c2ccc(O)c(O)c2)oc2cc(O)cc(O)c12`: the compound was called inactive in experiment [1], in experiment [4], in experiment [5], in experiment [2] and in [8]. Also, the AC50 in experiment [15] was 3.88 µM (active); in experiment [9] it was 3.08 µM (active); in experiment [10], 2.36 µM (active); in experiment [12] it was 9.45 µM (active); in experiment [13], 7.94 µM (active); in [14], 8.06 µM (active). Also, the AC50 in experiment [3] is 17.8 µM (active).

By AC50 is commonly meant the concentration at which the activity in the assay is half-maximal.

These data come from PubChem BioAssay (EPA / NIEHS).
